biological target: SCGB3A1; assay: pooled miR-30 sensor sort-seq; sequence = guide strand; details: shRNA
Further: reference of the scale not given here.

| Sequence | sensor-assay potency score (higher = more potent) |
| --- | --- |
| TCTATGAGGTGGTTCACGGGGA | -0.221 |
| TCCAGCGCAGCGACAGGCTGGG | -1.47 |
| CAGCTCAGCCACACACTTCTGG | -1.81 |
| TCAGCCACACACTTCTGGGAGC | -1.19 |
| TTCACGGGGATGCCCAGGCTGC | -1.89 |
| TAAGAAAGCAGCAGCGGAGCTG | -0.766 |
| TATGAGGTGGTTCACGGGGATG | -2.01 |
| CTCAGCAGGAGCTTCAGCGGGT | -1.59 |
| AGCTCAGCCACACACTTCTGGG | -1.63 |
| AAGAAAGCAGCAGCGGAGCTGC | -0.859 |
| AAAGCAGCAGCGGAGCTGCAGG | -1.3 |
| ACTAAGAAAGCAGCAGCGGAGC | -1.78 |

biological target: SCN10A; assay: as above; details: shRNA

| Sequence | sensor-assay potency score (higher = more potent) |
| --- | --- |
| TTGAGCTTCACCCACATGGGGC | -0.622 |
| TTGGTCATCAGTCTCCACCATC | -1.09 |
| TTGTCCTGCATCGAATGCCGAG | -1.18 |
| TTGACTTTCACATTGACCCAGA | 0.154 |
| TATTCCAGAATCTTCGCTGTGA | 0.727 |
| TATGATACTGACAACACTCATT | -0.905 |
| TAATGCTCTAAGAACTCTGAAT | -0.877 |
| TTAGACAAAATCCTCTTGCCAG | -0.449 |
| TTCAGCACCATAAATGTCCGGT | 0.128 |
| TTAACCAAAATAGTGACCGTAA | 0.123 |
| TTGCTTCTCTATCTCCACCAGT | -0.403 |
| TAGTGCTGCTAGCACCTCCTGC | -0.978 |

biological target: SCN2B; assay: as above; details: shRNA

| Sequence | sensor-assay potency score (higher = more potent) |
| --- | --- |
| TTAATTAGGAGGAAGAGACAGA | -0.125 |
| ATTGTCTGTCTGCTTAACCTGA | -0.931 |
| TTGTGGTTCACTGTGTAGCAGG | -0.841 |
| TATATCTATACCTAGAGAGAGA | -1.18 |
| TTGCAAAAGAAACTCAGTCTGC | -0.173 |
| TTGTCTGTCTGCTTAACCTGAC | -0.0966 |
| TTCCCTGAGAACTCCACGCGGT | -0.473 |
| TATAGCACACACAACCAAGAAA | -1.12 |
| TTGATTGGCAGTTAGGTACTGA | 0.514 |
| TTGCACTCCTGGTAAGTCCAGT | 0.119 |
| TTTTTTTCTCCTCACACACTTG | -1.04 |
| TAAACTGGAAATAACTGTGAAG | -0.894 |

biological target: SCN4A; assay: as above; details: shRNA

| Sequence | sensor-assay potency score (higher = more potent) |
| --- | --- |
| TTGTACAGGATGTCCACCTTGA | 0.539 |
| TGCTCGACAATCTTGAAGCAGG | -1.33 |
| TTTGAACTTCTCAAGCATCTGC | 1.21 |

Source: the OligoGym collection
